High-throughput results: PubChem BioAssay, National Center for Advancing Translational Sciences (NCATS)
ELG1 genotoxic – inducers of genotoxicity in HEK293T ELG1-luciferase cells | HEK293T ELG1-luciferase reporter, luminescence, 16 h | Potency, µM (top dose mostly 46 µM), for the others: at the top dose activity change, positive = activation, usual class: activators | 330,000 compounds, 1.3% hits; also: % of control where 0% means no effect; nearly all actives have a fitted effect of over 60% in size
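Genotoxic stress is detected as increased luminescence from luciferase-tagged ELG1 in HEK293T cells, measured with ONE-Glo after a 16 hr treatment at 37 °C.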
FLuc modulator – firefly luciferase modulation, counter-screen for miR-21 project; P08659; purified FLuc, Km substrates, luminescence inhibition; Potency, µM (series often up to 57.5 µM), inactives show at the highest dose activity change, negative = inhibition, hits mostly inhibitors; 360,000 compounds, 6.9% hits;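 also: plate controls were vehicle for no effect and reference inhibitor for full effect; nearly all actives have a fitted effect of over 55% in size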
Target sequence (P08659 whole entry, looked up): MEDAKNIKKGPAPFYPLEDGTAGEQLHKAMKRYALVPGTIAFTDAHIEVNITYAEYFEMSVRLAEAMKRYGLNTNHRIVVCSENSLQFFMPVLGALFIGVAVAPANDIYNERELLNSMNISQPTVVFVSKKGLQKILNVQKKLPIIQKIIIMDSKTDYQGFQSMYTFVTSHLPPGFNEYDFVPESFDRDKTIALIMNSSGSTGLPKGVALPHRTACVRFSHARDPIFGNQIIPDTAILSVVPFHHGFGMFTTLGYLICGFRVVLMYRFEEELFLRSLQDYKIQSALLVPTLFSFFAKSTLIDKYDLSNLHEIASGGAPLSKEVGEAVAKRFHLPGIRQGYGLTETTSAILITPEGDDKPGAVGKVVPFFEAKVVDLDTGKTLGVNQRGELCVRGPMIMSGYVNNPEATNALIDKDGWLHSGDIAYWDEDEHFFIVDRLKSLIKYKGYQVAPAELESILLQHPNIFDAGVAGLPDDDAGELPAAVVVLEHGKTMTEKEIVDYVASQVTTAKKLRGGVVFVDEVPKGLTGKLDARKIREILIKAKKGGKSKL
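Purified P. pyralis luciferase (10nM final) with 10uM D-luciferin and 10uM ATP (Km levels) in 50mM Tris acetate pH 7.5, 10mM Mg acetate, 0.01% Tween-20, 0.05% BSA; qHTS 6-point titration, ~60 µM downward; luminescence read.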
Rab9 promoter act – activators of Rab9 promoter | Huh7 Rab9 promoter-luciferase reporter, luminescence, 24 h | Potency, µM (series often up to 9.22 µM), for the others: top-dose activation, negative = inhibition, most hits filed as activators | 320,000 compounds, 2.8% hits | AID 485297; also: % of control where 0% means no effect; nearly all actives have a fitted effect of over 60% in size
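Cells were plated at 1500 per well in reduced-serum medium with 10% FBS and left 2 h. Compound in DMSO was then added for 24 h at 37 °C. Reporter signal was read by luminescence after 10 min with luciferase detection reagent.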
NPC1 prom act – NPC1 promoter activation. Huh7 NPC1 promoter luciferase reporter, 24 h. 320,000 compounds, 2.4% hits. Potency, µM (titrated, usually from 9.22 µM), without a hit: at the highest dose activation, actives largely listed as activators; also: % of control where 0% means no effect; nearly all actives have a fitted effect of over 60% in size
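Quantitative HTS used a cell-based reporter: Huh7 cells stably bearing the NPC1 promoter upstream of luciferase were treated with compounds for 24 h, and promoter activation was read as luminescence.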
SMN2 splice up – increases expression of the SMN2 splice variant | HEK293 SMN2-luciferase splicing reporter, luminescence, 30-36 h | Potency, µM (highest dose often 46.1 µM), without a hit: at the highest dose activity change, positive = activation, actives largely listed as activators | 210,000 compounds, 2.8% hits | AID 1458; also: % of control where 0% means no effect; nearly all actives have a fitted effect of over 55% in size
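HEK293 cells carry an SMN2 minigene-luciferase reporter in which exon 7 inclusion puts luciferase in frame. Cells were seeded at 2000 cells/well, attached for 10-12 hours, then exposed to compounds for 30-36 hours at 37C before ONE-Glo luminescence.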
Starred values were filed as active, the others as inactive; ? = inconclusive; nt = no result shown; [ ] = remark or other dose. Hits are enriched below; roughly 7.5% of the tested compounds scored in any of these assays. Calls follow the shape of the dose curve; as a rule, active = well fitted curve in the direction sought with a large enough effect; inconclusive = small, poorly fitted or top-dose-only effect, or another doubt; inactive = no such curve, though single readings can be large; an effect the other way counts as inactive or inconclusive. Potency is read from the fitted curve at half-maximal effect.

SMILES	ELG1 genotoxic	FLuc modulator	Rab9 promoter act	NPC1 prom act	SMN2 splice up
Cc1ccc(-c2n[nH]c(Cc3ccccc3)n2)cc1	?	19µM*	2.5µM*	2.8µM*	nt
COc1ccc(C(=O)N/N=C/c2ccc(OC(=O)c3cccs3)cc2)cc1	10%	0%	-4%	5%	19%
Cc1ccc(OCC(=O)Nc2ccncc2)cc1	5%	13µM*	0%	0%	nt
COC(=O)c1c(NC(=O)COc2ccc(C)cc2Br)sc2c1CCCC2	nt	-3%	nt	nt	-1%
COc1ccc(NC(=O)Cc2noc3ccc(C)cc23)cc1Cl	nt	-4%	nt	nt	nt
CCOc1ccccc1N(CC)C(=O)c1noc2c1COc1ccc(C)cc1-2	nt	0%	nt	nt	nt
O=c1ccc(-c2ccccc2)no1	-1%	1%	2%	-2%	nt
COc1ccc(CCN(C)C(=O)c2ccc(COc3ccccc3)o2)cc1OC	0%	3%	11%	-2%	nt
COc1ccc(-c2ccccc2[C@H]2[C@@H]3C=CC[C@@H](C)[C@@H]3C(=O)N2Cc2ccccc2)cc1	-4%	nt	nt	nt	nt
Cc1ccc2nc(-c3cccc(N)c3)[nH]c2c1	?	0.95µM*	1.6µM*	0.79µM*	2.2µM*
CCc1nnc(NS(=O)(=O)c2ccc(N/C=C/C(=O)c3ccc(OC)cc3)cc2)s1	?	21µM*	-2%	7%	nt
Cc1c(CCC(=O)O)c(=O)oc2cc3oc4c(c3cc12)CCCC4	10%	6µM*	5%	2%	nt
N/C(=N/OC(=O)c1ccccc1Cl)c1nonc1N	?	8.5µM*	?	20%	5%
O=C(NCc1ccco1)c1cc(-c2ccc(F)cc2)on1	?	?	2.8µM*	2.5µM*	21%
CC(C)(C)C(=O)O/N=C(\N)COc1cccc(Cl)c1	8%	17µM*	-1%	3%	nt
CCSc1nnc(Nc2ccc(C)cc2)s1	?	9.5µM*	2.8µM*	3.5µM*	?
Cc1cc(-c2nc3cccnc3s2)ccc1NS(=O)(=O)c1cccs1	?	13µM*	1.6µM*	?	nt
COc1ccc2nc(SCC(=O)NC(C)c3ccccc3)[nH]c2c1 (stereo not drawn)	-3%	-19%	0%	4%[1.84 µM]	nt
CCN(CC)C(=O)C1=C(C)Nc2nc3ccccc3n2C1c1ccccc1F (stereo not drawn)	nt	-2%	nt	nt	-12%
COc1cccc(N=Nc2c(=O)[nH]n3c(C)cc(C)nc23)c1	0%	-17%	1%	-2%	24%
COc1ccccc1-c1ccc2nnc(SC)n2n1	?	4%	5%	0%	nt
COc1cc(-c2nnc(CSc3nnc(Nc4ccc(Oc5ccccc5)cc4)s3)o2)cc(OC)c1OC	-2%	9.5µM*	14%	15%	13%
CNc1nc(N)c([N+](=O)[O-])c(NCc2ccccc2)n1	17%	3%	-11%	-5%	nt
O=C1ON=C(c2ccccc2)/C1=C/c1ccc(O)cc1	?	?	-1%	-4%	nt
COc1cc(-c2nnc(SCC(=O)NC3CCS(=O)(=O)C3)o2)cc(OC)c1OC (stereo not drawn)	7%	0%	-5%	0%	13%
SMILES	ELG1 genotoxic	FLuc modulator	Rab9 promoter act	NPC1 prom act	SMN2 splice up
O=[N+]([O-])c1ccc(O)c(-c2nn[nH]n2)c1	?	27µM*	27%	13%	-3%
CN1CCN(CCc2nc3cc(NC(=O)COc4ccc([N+](=O)[O-])cc4)ccc3n2C)CC1	0%	-1%	4%	-6%	nt
COc1ccc(C(=O)Nc2nnc(-c3ccco3)s2)cc1	?	0.48µM*	0.32µM*	0.45µM*	1.4µM*
Cc1ccc(C(=O)Nc2ccc(Br)c(C(F)(F)F)c2)cc1	-1%	13µM*	?	?	33%
O=C(CCN1C(=O)/C(=C/c2ccc3c(c2)OCO3)SC1=S)Nc1cccc(C(=O)O)c1	2%	21µM*	0%	10%	nt
O=C(Nc1ccc(O)cc1C(=O)O)c1cccc(Br)c1	-1%	21µM*	6%	2%	-6%
Cc1cc(NC(=O)CCC(=O)N(c2ccc(F)cc2)C(C(=O)NC2CCCC2)c2cccnc2)no1 (stereo not drawn)	-4%	1%	6%	0%	nt
CCOC(=O)c1cccc(NC(=O)c2cc3sccc3n2Cc2ccc(Cl)cc2)c1	nt	-1%	nt	nt	12%
CC(C)CC1N=C2c3ccccc3N=C(SCC(=O)NCCc3ccc(Cl)cc3)N2C1=O (stereo not drawn)	nt	0%	nt	nt	nt
COc1cccc(C(=O)Nc2cc(NC(=O)c3cccs3)ccc2C)c1OC	-14%	21µM*	3%	-2%	nt
CCOC(=O)C(=O)NCc1ccc(/C=C2/N=C(C)C(C(=O)OCC)=C2O)o1	4%	-8%	-13%	0%	nt
Fc1ccc2nc(Nc3nc4cc5c(cc4s3)OCCO5)sc2c1	?	?	2.8µM*	2.8µM*	?
c1ccc(OCCOc2ncnc3ccccc23)cc1	?	?	4µM*	3.5µM*	3%
O=C(/C=C/c1ccc([N+](=O)[O-])cc1)Nc1cccnc1	?	5.4µM*	3.5µM*	2.8µM*	13µM*
Cc1nn(C)cc1/C=N/NC(=O)c1ccc2c(c1)OCO2	13%	17µM*	-41%	0%	-16%
O=C(CNC1CCCCC1)Nc1cccc(C(F)(F)F)c1	-7%	1%	-2%	-1%	nt
Cc1ccc(NC(=S)Nc2ccccn2)c(C)c1	?	8.5µM*	2.8µM*	?	nt
c1ccc(C[n+]2c(-c3ccccc3)csc2Nc2ccccc2)cc1	-4%	-11%	-1%	1%	-17%
c1ccc2c[n+](CCCC[n+]3ccc4ccccc4c3)ccc2c1	nt	nt	nt	nt	-10%[9.22 µM]
COc1ccc(C(=O)/C=C(\N)C(F)(F)F)c(O)c1	-1%	11µM*	-7%	0%	2%
Cn1c2ccccc2c2cnn(CC(=O)Nc3ccccc3F)c(=O)c21	nt	1%	nt	nt	3%
CN1CCc2nc(NC(=O)c3cccc(S(=O)(=O)N4CCc5ccccc54)c3)sc2C1	3%	-11%	-3%	0%	6%
N#C/C(=C\c1ccc(O)c(O)c1)C(=O)Nc1ccccc1	?	?	-21%[46.1 µM]	23%[46.1 µM]	22µM*
Cc1cnc(NC(=O)c2ccco2)s1	?	21µM*	?	?	?
COc1cccc([C@@H]2CC=C(C(=O)O)[C@H](c3ccc(Br)cc3)N2S(=O)(=O)c2ccc(C)cc2)c1	-1%	nt	nt	nt	nt
COc1ccc(NC(=O)COC(=O)CCC(=O)c2cccs2)cc1OC	2%	-1%	-2%	-5%	nt
COc1ccc(-c2csc(C)n2)cc1	20%	19µM*	11%	12%	-5%
O=C(Nc1ccc(N2CCOCC2)nc1)c1cccs1	16%	?	2.5µM*	?	11µM*
Cc1ccc(-c2c3c(nc4sc(C(N)=O)c(N)c24)CCC3)cc1	0%	17µM*	?	-4%	5%
CSc1ccc(/C=C/C(=O)OCC(=O)NC(C)C)cc1	-2%	-12%	3%	0%	20%
